About 79,000 compounds went through this panel and 15% of them were active in at least one assay; those are over-represented in the sample as a whole. Values without a mark were called inactive. Calls of active or inactive are those of the source. Cut-off read from the data, not from the text of the source: active = growth inhibition above about 70%; inactive = the rest.
How the values were obtained:
[1] = NCI Yeast Anticancer Drug Screen. Data for the rad52 strain (AID 147);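 note: 0% = growth of vehicle-treated control cultures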; details: S. cerevisiae rad52 mutant growth inhibition, hits give high values
Outline: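 Yeast strain carrying a DNA damage repair alteration was exposed to test compounds. Growth inhibition was measured relative to vehicle-treated controls.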

[2] = NCI Yeast Anticancer Drug Screen. Data for the wt1 strain (AID 149);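 note: 0% = growth of vehicle-treated wt1 cultures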; details: S. cerevisiae wt1 strain (SPY 50644) growth inhibition, hits give high values
Outline: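 The wt1 strain was treated with compounds, and growth was compared with vehicle-treated cultures to give inhibition.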

[3] = NCI Yeast Anticancer Drug Screen. Data for the rad50EPP+ strain (AID 151);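 note: 0% = growth of vehicle-treated control cultures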; details: S. cerevisiae rad50 mutant strain, hits give high values
Outline: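 Yeast strain carrying rad50 alteration (rad50EPP+) exposed to compounds; growth inhibition measured relative to vehicle-treated controls.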

[4] = NCI Yeast Anticancer Drug Screen. Data for the mgt1 strain (AID 153); details: S. cerevisiae mgt1 mutant growth inhibition, hits give high values
Outline: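 Yeast mgt1 strain (DNA repair/cell-cycle alteration panel) exposed to compounds; growth inhibition measured relative to vehicle-treated controls.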

[5] = NCI Yeast Anticancer Drug Screen. Data for the rad50 strain (AID 155);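 note: 0% = growth of vehicle-only cultures of the same strain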; details: S. cerevisiae rad50 strain growth inhibition, hits give high values
Outline: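 Cells are treated with compound, grown, and their growth is then scored against vehicle-only cultures of the same repair-deficient yeast strain.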

[6] = NCI Yeast Anticancer Drug Screen. Data for the mec2-1 strain (AID 157); details: S. cerevisiae mec2-1 strain, hits give high values
Outline: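 mec2-1 yeast strain, carrying an alteration in DNA damage repair or cell cycle control, was exposed to compounds; growth inhibition was measured relative to vehicle-treated controls.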

[7] = NCI Yeast Anticancer Drug Screen. Data for the rad14 strain (AID 159);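 note: 0% = growth of vehicle-treated control cultures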; details: S. cerevisiae rad14 strain growth inhibition, hits give high values
Outline: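 Readout: yeast growth inhibition, referenced to vehicle-only cultures. Strain bears a defined alteration in DNA damage repair.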

[8] = NCI Yeast Anticancer Drug Screen. Data for the sgs1 mgt1 strain (AID 161);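 note: 0% = growth of cultures given vehicle only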; details: S. cerevisiae sgs1 mgt1 strain, hits give high values
Outline: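 This yeast growth screen uses a strain with defined DNA-repair lesions; compound-treated growth is compared with vehicle-treated growth.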

[9] = NCI Yeast Anticancer Drug Screen. Data for the CLN2oe strain (AID 163);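 note: 0% = growth of vehicle-only control cultures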; details: S. cerevisiae CLN2oe strain, hits give high values
Outline: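 Yeast cells carrying a defined cell-cycle control alteration were exposed to test compounds. Growth inhibition was scored against vehicle-treated control cultures.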

[10] = NCI Yeast Anticancer Drug Screen. Data for the cln2 rad14 strain (AID 165);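 note: 0% = growth equal to vehicle treated cultures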; details: S. cerevisiae cln2 rad14 strain, hits give high values
Outline: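 Yeast carrying cln2 and rad14 alterations (cell cycle control and DNA damage repair) were exposed to compounds. Growth inhibition was measured against vehicle-treated controls.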

[11] = NCI Yeast Anticancer Drug Screen. Data for the bub3 strain (AID 167); details: S. cerevisiae bub3 mutant strain, hits give high values
Outline: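 Part of a panel of yeast mutants defective in DNA damage repair or cell cycle regulation. Each strain is grown with compound, and inhibition is calculated relative to solvent-treated cultures.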

[12] = NCI Yeast Anticancer Drug Screen. Data for the wt2 strain (AID 169);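 note: 0% = growth of vehicle-treated yeast cultures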; details: S. cerevisiae wt2 strain growth inhibition, hits give high values
Outline: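 Yeast cells were exposed to test compounds, and growth inhibition was measured relative to vehicle-treated controls.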

[13] = NCI Yeast Anticancer Drug Screen. Data for the mlh1 strain (AID 171);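 note: 0% = growth of vehicle-treated control cultures of the same strain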; details: S. cerevisiae mlh1 strain growth inhibition, hits give high values
Outline: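 Yeast carrying a defined genetic alteration in DNA damage repair or cell cycle control were exposed to test compounds. Growth inhibition was measured relative to vehicle-treated controls.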

[14] = NCI Yeast Anticancer Drug Screen. Data for the sgs1 strain (AID 173);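 note: 0% = growth of vehicle-only control cultures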; details: S. cerevisiae sgs1 mutant, hits give high values
Outline: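 Yeast mutant strains carrying defined defects in DNA damage repair or cell cycle control were exposed to test compounds. Growth inhibition was scored against vehicle-treated controls.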

[15] = NCI Yeast Anticancer Drug Screen. Data for the mlh1 rad18 strain (AID 175); details: S. cerevisiae mlh1 rad18 strain growth inhibition, hits give high values
Outline: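 Growth inhibition of the yeast strain was measured after compound exposure and expressed relative to vehicle-treated controls. The strain carries defined defects in DNA damage repair.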

[16] = NCI Yeast Anticancer Drug Screen. Data for the rad18 strain (AID 177); details: S. cerevisiae rad18 mutant growth inhibition, hits give high values
Outline: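 Yeast carrying a defined DNA damage repair alteration were exposed to compounds. Growth inhibition was expressed relative to vehicle-treated controls.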

[17] = at 5.0 µM (retest, dose inferred, filed as 0.5)
[18] = at 50.0 µM (retest, dose inferred, filed as 5.0)

## CCOC1Oc2ccccc2-c2nc(N)ncc21 (stereo unspecified)
[1]; at 1.2 µM
  growth inhibition: 7%
[1]; at 3.7 µM
  growth inhibition: 6%
[1]; at 11.0 µM
  growth inhibition: 3%
[1]; at 33.0 µM
  growth inhibition: 3%
[1]; at 100.0 µM
  growth inhibition: -5%
[2]; at 1.2 µM
  growth inhibition: -4%
[2]; at 3.7 µM
  growth inhibition: -1%
[2]; at 11.0 µM
  growth inhibition: 1%
[2]; at 33.0 µM
  growth inhibition: -1%
[2]; at 100.0 µM
  growth inhibition: -14%
[3]; at 1.2 µM
  growth inhibition: 0%
[3]; at 3.7 µM
  growth inhibition: -1%
[3]; at 11.0 µM
  growth inhibition: -5%
[3]; at 33.0 µM
  growth inhibition: -3%
[3]; at 100.0 µM
  growth inhibition: -12%
[4]; at 1.2 µM
  growth inhibition: -2%
[4]; at 3.7 µM
  growth inhibition: 10%
[4]; at 11.0 µM
  growth inhibition: 4%
[4]; at 33.0 µM
  growth inhibition: 9%
[4]; at 100.0 µM
  growth inhibition: 6%
[5]; at 1.2 µM
  growth inhibition: -2%
[5]; at 3.7 µM
  growth inhibition: -13%
[5]; [17]
  growth inhibition: 17%
[5]; at 11.0 µM
  growth inhibition: -5%
[5]; at 33.0 µM
  growth inhibition: 0%
[5]; [18]
  growth inhibition: 75% (active)
[5]; at 50.0 µM
  growth inhibition: 88.3% (active)
[5]; at 100.0 µM
  growth inhibition: -33%
[6]; at 1.2 µM
  growth inhibition: 13%
[6]; at 3.7 µM
  growth inhibition: 6%
[6]; [17]
  growth inhibition: 3%
[6]; at 11.0 µM
  growth inhibition: -2%
[6]; at 33.0 µM
  growth inhibition: -8%
[6]; [18]
  growth inhibition: 39%
[6]; at 50.0 µM
  growth inhibition: 85.4% (active)
[6]; at 100.0 µM
  growth inhibition: -15%
[7]; at 1.2 µM
  growth inhibition: -3%
[7]; at 3.7 µM
  growth inhibition: -5%
[7]; at 11.0 µM
  growth inhibition: -4%
[7]; at 33.0 µM
  growth inhibition: -1%
[7]; at 100.0 µM
  growth inhibition: -4%
[8]; [17]
  growth inhibition: 10%
[8]; [18]
  growth inhibition: 85% (active)
[8]; at 50.0 µM
  growth inhibition: -4.55%
[9]; at 1.2 µM
  growth inhibition: 7%
[9]; at 3.7 µM
  growth inhibition: 4%
[9]; at 11.0 µM
  growth inhibition: -14%
[9]; at 33.0 µM
  growth inhibition: -27%
[9]; at 100.0 µM
  growth inhibition: 1%
[10]; [17]
  growth inhibition: 22%
[10]; [18]
  growth inhibition: 37%
[10]; at 50.0 µM
  growth inhibition: -20.9%
[11]; at 1.2 µM
  growth inhibition: 4%
[11]; at 3.7 µM
  growth inhibition: -7%
[11]; [17]
  growth inhibition: 2%
[11]; at 11.0 µM
  growth inhibition: -12%
[11]; at 33.0 µM
  growth inhibition: -5%
[11]; [18]
  growth inhibition: 23%
[11]; at 50.0 µM
  growth inhibition: -16.8%
[11]; at 100.0 µM
  growth inhibition: -9%
[12]; at 1.2 µM
  growth inhibition: -3%
[12]; at 3.7 µM
  growth inhibition: -7%
[12]; at 11.0 µM
  growth inhibition: -7%
[12]; at 33.0 µM
  growth inhibition: -2%
[12]; at 100.0 µM
  growth inhibition: -10%
[13]; at 1.2 µM
  growth inhibition: 11%
[13]; at 3.7 µM
  growth inhibition: 16%
[13]; at 11.0 µM
  growth inhibition: 1%
[13]; at 33.0 µM
  growth inhibition: 4%
[13]; at 100.0 µM
  growth inhibition: -1%
[14]; at 1.2 µM
  growth inhibition: 3%
[14]; at 3.7 µM
  growth inhibition: 11%
[14]; at 11.0 µM
  growth inhibition: 5%
[14]; at 33.0 µM
  growth inhibition: -9%
[14]; at 100.0 µM
  growth inhibition: -9%
[15]; [17]
  growth inhibition: 12%
[15]; [18]
  growth inhibition: 76% (active)
[15]; at 50.0 µM
  growth inhibition: -21.9%
[16]; at 1.2 µM
  growth inhibition: 4%
[16]; at 3.7 µM
  growth inhibition: 7%
[16]; at 11.0 µM
  growth inhibition: -1%
[16]; at 33.0 µM
  growth inhibition: 3%
[16]; at 100.0 µM
  growth inhibition: -2%

## O=C1C=C(Cl)C(=O)N1c1cccc(Cl)c1
[1]; at 1.2 µM
  growth inhibition: 6%
[1]; at 3.7 µM
  growth inhibition: 89% (active)
[1]; at 11.0 µM
  growth inhibition: 99% (active)
[1]; at 33.0 µM
  growth inhibition: 99% (active)
[1]; at 100.0 µM
  growth inhibition: 99% (active)
[2]; at 1.2 µM
  growth inhibition: 12%
[2]; at 3.7 µM
  growth inhibition: 97% (active)
[2]; at 11.0 µM
  growth inhibition: 100% (active)
[2]; at 33.0 µM
  growth inhibition: 99% (active)
[2]; at 100.0 µM
  growth inhibition: 100% (active)
[3]; at 1.2 µM
  growth inhibition: 41%
[3]; at 3.7 µM
  growth inhibition: 96% (active)
[3]; at 11.0 µM
  growth inhibition: 99% (active)
[3]; at 33.0 µM
  growth inhibition: 99% (active)
[3]; at 100.0 µM
  growth inhibition: 99% (active)
[4]; at 1.2 µM
  growth inhibition: -3%
[4]; at 3.7 µM
  growth inhibition: 67%
[4]; at 11.0 µM
  growth inhibition: 99% (active)
[4]; at 33.0 µM
  growth inhibition: 99% (active)
[4]; at 100.0 µM
  growth inhibition: 100% (active)
[5]; at 1.2 µM
  growth inhibition: 11%
[5]; at 3.7 µM
  growth inhibition: 86% (active)
[5]; [17]
  growth inhibition: 87% (active)
[5]; at 11.0 µM
  growth inhibition: 99% (active)
[5]; at 33.0 µM
  growth inhibition: 99% (active)
[5]; [18]
  growth inhibition: 97% (active)
[5]; at 50.0 µM
  growth inhibition: 99.5% (active)
[5]; at 100.0 µM
  growth inhibition: 99% (active)
[6]; at 1.2 µM
  growth inhibition: -6%
[6]; at 3.7 µM
  growth inhibition: 63%
[6]; [17]
  growth inhibition: 8%
[6]; at 11.0 µM
  growth inhibition: 99% (active)
[6]; at 33.0 µM
  growth inhibition: 100% (active)
[6]; [18]
  growth inhibition: 99% (active)
[6]; at 50.0 µM
  growth inhibition: 99.6% (active)
[6]; at 100.0 µM
  growth inhibition: 99% (active)
[7]; at 1.2 µM
  growth inhibition: 34%
[7]; at 3.7 µM
  growth inhibition: 97% (active)
[7]; at 11.0 µM
  growth inhibition: 100% (active)
[7]; at 33.0 µM
  growth inhibition: 100% (active)
[7]; at 100.0 µM
  growth inhibition: 100% (active)
[8]; [17]
  growth inhibition: 11%
[8]; [18]
  growth inhibition: 99% (active)
[8]; at 50.0 µM
  growth inhibition: 99.5% (active)
[9]; at 1.2 µM
  growth inhibition: -13%
[9]; at 3.7 µM
  growth inhibition: 33%
[9]; at 11.0 µM
  growth inhibition: 99% (active)
[9]; at 33.0 µM
  growth inhibition: 99% (active)
[9]; at 100.0 µM
  growth inhibition: 99% (active)
[10]; [17]
  growth inhibition: 3%
[10]; [18]
  growth inhibition: 98% (active)
[10]; at 50.0 µM
  growth inhibition: 99.4% (active)
[11]; at 1.2 µM
  growth inhibition: 55%
[11]; at 3.7 µM
  growth inhibition: 93% (active)
[11]; [17]
  growth inhibition: 65%
[11]; at 11.0 µM
  growth inhibition: 99% (active)
[11]; at 33.0 µM
  growth inhibition: 99% (active)
[11]; [18]
  growth inhibition: 98% (active)
[11]; at 50.0 µM
  growth inhibition: 99.5% (active)
[11]; at 100.0 µM
  growth inhibition: 100% (active)
[12]; at 1.2 µM
  growth inhibition: 30%
[12]; at 3.7 µM
  growth inhibition: 99% (active)
[12]; at 11.0 µM
  growth inhibition: 100% (active)
[12]; at 33.0 µM
  growth inhibition: 100% (active)
[12]; at 100.0 µM
  growth inhibition: 100% (active)
[13]; at 1.2 µM
  growth inhibition: -11%
[13]; at 3.7 µM
  growth inhibition: 58%
[13]; at 11.0 µM
  growth inhibition: 99% (active)
[13]; at 33.0 µM
  growth inhibition: 100% (active)
[13]; at 100.0 µM
  growth inhibition: 100% (active)
[14]; at 1.2 µM
  growth inhibition: 21%
[14]; at 3.7 µM
  growth inhibition: 95% (active)
[14]; at 11.0 µM
  growth inhibition: 99% (active)
[14]; at 33.0 µM
  growth inhibition: 100% (active)
[14]; at 100.0 µM
  growth inhibition: 99% (active)
[15]; [17]
  growth inhibition: 0%
[15]; [18]
  growth inhibition: 95% (active)
[15]; at 50.0 µM
  growth inhibition: 99.5% (active)
[16]; at 1.2 µM
  growth inhibition: -1%
[16]; at 3.7 µM
  growth inhibition: 36%
[16]; at 11.0 µM
  growth inhibition: 99% (active)
[16]; at 33.0 µM
  growth inhibition: 99% (active)
[16]; at 100.0 µM
  growth inhibition: 99% (active)

From PubChem BioAssay (NCI)
